Bioassay records as filed in PubChem.
The list is not random: actives were taken first. Their share in the collection is about 6.6%.
KB-V1 MDR tox: kills drug-selected multidrug resistant KB-V1 cells. KB-V1 MDR cells viability, CellTiter-Glo, 72 h. Potency, µM (series often up to 46.1 µM), most hits filed as cytotoxic. hit rate 3.4% among 400,000; note: % is set by controls: 0 for no effect and ±100 for the full control effect; nearly all actives have a fitted effect of over 60% in size
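KB-V1 cells (P-gp-expressing MDR subline of KB-3-1) in phenol-red-free DMEM with 10% FBS were exposed to library compounds over a concentration series for 72 h at 37 degrees C. Viability read by CellTiter-Glo luminescence; concentration-effect curves fitted after normalization.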
KB-3-1 cytotox: KB-3-1 parental cell cytotoxicity; KB-3-1 viability, CellTiter-Glo ATP luminescence, 72 h; Potency, µM (highest dose often 46.1 µM), hits mostly cytotoxic; hit rate 1.4% among 400,000; note: % is set by controls: 0 for no effect and ±100 for the full control effect; nearly all actives have a fitted effect of over 60% in size
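Parental KB-3-1 viability, qHTS format: 72 h compound exposure, 37 °C; CellTiter-Glo; media-only wells and DMSO plates as controls; concentration-effect fits on corrected data.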
HT1080NT lethal: kills 2HG-producing HT-1080-NT fibrosarcoma cells; HT-1080-NT fibrosarcoma viability, CellTiter-Glo ATP luminescence, 48 h; hit rate 1.6% among 360,000; AID 686970; Potency, µM (series often up to 46.1 µM), without a hit: at the highest dose activity, negative = less viability, most hits filed as cytotoxic;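 note: NT is the 2HG producing partner of a matched IDH1 knockdown line; 0% = DMSO-treated cells and -100% = media-only wells without cells; nearly all actives have a fitted effect of over 55% in size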
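Luminescent CellTiter-Glo readout after 48 hours of compound exposure at 37 degrees C defined viability of HT-1080-NT cells. Activity was normalized to DMSO wells and cell-free media wells; concentration-response curves were fitted and assigned curve classes.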
HT1080 IDH1KD tx: HT-1080 IDH1 knockdown cell toxicity (counter line); HT-1080 IDH1 knockdown viability, ATP luminescence, 48 h; Potency, µM (series often up to 46.1 µM), without a hit: at the highest dose activity, negative = toxicity, most hits filed as cytotoxic; AID 686971; hit rate 2% among 360,000;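 note: 0% = DMSO wells and -100% = cell-free medium wells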
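Viability of IDH1-knockdown HT-1080 fibrosarcoma cells was assessed by CellTiter-Glo after 48 h at 37 °C with titrated compound; concentration-effect curves were classified by fit quality and response size.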
TGFb inhibitor: blocks TGF-b signaling; HepG2 CAGA-GFP TGF-b/SMAD3 reporter, GFP fluorescence, 18 h; TGF-beta stimulated, 500 pg/mL final; Potency, µM (highest dose often 46.1 µM), without a hit: at the top dose activity, negative = inhibition, most hits filed as inhibitors; hit rate 1.2% among 410,000; AID 588855; note: % is set by controls: 0 for no effect and ±100 for the full control effect; nearly all actives have a fitted effect of over 65% in size
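Inhibition was scored as loss of TGF-beta-induced (500 pg/mL final, 18 hours, 37 degrees C) GFP in HEPG2 cells carrying a CAGA-GFP reporter, in DMEM with 1% FBS. Well GFP was summed per cell; Activity was normalised to unstimulated and stimulated DMSO wells, then concentration-response fitting.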
HepG2 viability: HepG2 cytotoxicity, counter-screen for TGF-b inhibitors. HepG2 CAGA-GFP viability, ATP luminescence, 18 h. Potency, µM (highest dose often 46.1 µM), for inactives: at the top dose activity change, negative = cytotoxicity, actives largely listed as cytotoxic. hit rate 0.76% among 410,000
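CellTiter-Glo luminescence gave cytotoxicity after 18 hours at 37 degrees C. The cells were HepG2 CAGA-GFP in 1% FBS DMEM, stimulated with 500 pg/mL TGF-beta after compound addition. %Activity was normalised to no-cell wells (complete cell-killing) and DMSO (no toxicity), and curves were fitted and classified.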
Numbers without * were called inactive; ! = not active in a repeat. Calls come from the whole dose curve; as a rule, active = well fitted curve in the direction sought with a large enough effect; inconclusive = small, poorly fitted or top-dose-only effect, or another doubt; inactive = no such curve, though single readings can be large; an effect the other way counts as inactive or inconclusive. Potency is the fitted concentration of half-maximal effect.

What do the screens show for `COC(=O)CSc1nnc2n1C(C)(C)Cc1ccccc1-2`?
KB-V1 MDR tox: inactive; KB-3-1 cytotox: inactive; HT1080NT lethal: 9.4%; HT1080 IDH1KD tx: 5.0%; TGFb inhibitor: 4.3%; HepG2 viability: -3.4%

What do the screens show for `CN1CCN(Cc2nc3ccccc3c(=O)n2Cc2nc(-c3ccc4ccccc4c3)cs2)CC1`?
KB-V1 MDR tox: 20.6µM*!; KB-3-1 cytotox: inconclusive; HT1080NT lethal: 5.8µM*; HT1080 IDH1KD tx: 3.66µM*; TGFb inhibitor: inconclusive; HepG2 viability: 15.8µM*!

What do the screens show for `COc1ccc(CC(=O)Nc2nc(-c3ccc(F)c(F)c3)cs2)cc1`?
KB-V1 MDR tox: inconclusive; KB-3-1 cytotox: inconclusive; HT1080NT lethal: 18.4µM*; HT1080 IDH1KD tx: inconclusive; TGFb inhibitor: inconclusive; HepG2 viability: -15.8%

What do the screens show for `O=C(Nc1ccc(Br)cc1)C1CCCN1S(=O)(=O)c1ccc(F)cc1` (configuration not stated)?
HepG2 viability: -31.2%

What do the screens show for `COc1cc(NC(=O)CSc2nnc3n2C(C)(C)Cc2ccccc2-3)cc(OC)c1`?
KB-V1 MDR tox: inactive; KB-3-1 cytotox: inactive; HT1080NT lethal: -14.8%; HT1080 IDH1KD tx: -3.1%; TGFb inhibitor: -5.6%; HepG2 viability: -10.9%

Results for CCOc1cc(Br)c(C(=O)O)cc1OCC ?
KB-V1 MDR tox: inactive; KB-3-1 cytotox: inactive; HT1080NT lethal: 4.0%; HT1080 IDH1KD tx: 4.7%; TGFb inhibitor: -5.7%; HepG2 viability: -7.1%

Results for CCOc1cc(S(=O)(=O)n2cc(-c3ccc(F)cc3)c(N)n2)cc(OCC)c1OCC ?
KB-V1 MDR tox: 16.4µM*; KB-3-1 cytotox: inconclusive; HT1080NT lethal: -17.8%; HT1080 IDH1KD tx: -10.0%; TGFb inhibitor: inconclusive; HepG2 viability: -7.3%

What do the screens show for `COc1cc2c(NC3CCN(C)CC3)nc(N3CCCN(C)CC3)nc2cc1OCCCCN`?
KB-V1 MDR tox: inactive; KB-3-1 cytotox: inconclusive; TGFb inhibitor: inconclusive; HepG2 viability: -13.7%

What do the screens show for `CCCC1=Nc2cc(C(=O)NCCCOCC)ccc2Sc2ccccc21`?
KB-V1 MDR tox: 1.03µM*; KB-3-1 cytotox: 0.517µM*; HT1080NT lethal: 1.64µM*; HT1080 IDH1KD tx: 0.731µM*; TGFb inhibitor: inconclusive; HepG2 viability: -19.1%

Results for COc1cccc(NC(=O)CN(C)C(=O)CSc2ccc3c(c2)OCCO3)c1 ?
KB-V1 MDR tox: 20.6µM*; KB-3-1 cytotox: inactive; HT1080NT lethal: -10.2%; HT1080 IDH1KD tx: -9.7%; TGFb inhibitor: -2.7%; HepG2 viability: -17.7%

How did COc1cccc(-c2cc(C(=O)NCc3ccccc3)[nH]n2)c1 do in these assays?
TGFb inhibitor: -6.8%; HepG2 viability: -19.8%

Results for CCn1c(SCC(=O)Nc2cc(C(C)(C)C)nn2-c2ccccc2)nnc1-c1cccs1 ?
KB-V1 MDR tox: inconclusive; KB-3-1 cytotox: inactive; HT1080NT lethal: -4.4%; HT1080 IDH1KD tx: -8.0%; TGFb inhibitor: -17.5%; HepG2 viability: -23.6%

How did CCOC(=O)N1CCc2c(sc3c2c(=O)n(-c2ccc(CC)cc2)c(=O)n3CC(=O)Nc2ccc(C)cc2)C1 do in these assays?
TGFb inhibitor: -24.3%; HepG2 viability: -21.2%

What do the screens show for `CCOC(=O)/C(=N/Nc1ccccc1)N1CCCc2ccccc21`?
KB-V1 MDR tox: 16.4µM*; KB-3-1 cytotox: inactive; HT1080NT lethal: -10.1%; HT1080 IDH1KD tx: -0.7%; TGFb inhibitor: 0.6%; HepG2 viability: -12.0%

What do the screens show for `CC(=O)c1cccc(NS(=O)(=O)c2ccc3[nH]c4c(c3c2)CCCCCC4)c1`?
KB-V1 MDR tox: inconclusive; KB-3-1 cytotox: inactive; TGFb inhibitor: inconclusive; HepG2 viability: -82.1%

Results for O=S(=O)(Nc1ccc(F)c(C(F)(F)F)c1)c1ccc(N2CCCCS2(=O)=O)cc1 ?
KB-V1 MDR tox: inactive; KB-3-1 cytotox: inactive; TGFb inhibitor: 10µM*; HepG2 viability: -24.7%

What do the screens show for `CCN(C(=O)c1cn(-c2cccc(OC)c2)c(=O)c2ccccc12)c1ccccc1C`?
TGFb inhibitor: -8.9%; HepG2 viability: 0.0%

Results for CN(C)CCC=C1c2ccccc2C=Cc2ccccc21 ?
KB-V1 MDR tox: inconclusive; KB-3-1 cytotox: inactive; HT1080NT lethal: inconclusive; HT1080 IDH1KD tx: inconclusive; TGFb inhibitor: 4.9%; HepG2 viability: -21.8%

How did Cc1ccc(N(C)C(CNS(=O)(=O)c2ccccc2)c2ccccc2)cc1 (configuration not stated) do in these assays?
KB-V1 MDR tox: inactive; KB-3-1 cytotox: inactive; TGFb inhibitor: inconclusive; HepG2 viability: -60.3%

How did Cn1ncc2c(Nc3cccc(Cl)c3)nc(Nc3cccc(Cl)c3)nc21 do in these assays?
KB-V1 MDR tox: inconclusive; KB-3-1 cytotox: inconclusive; HT1080NT lethal: 14.6µM*; HT1080 IDH1KD tx: 20.6µM*; TGFb inhibitor: inconclusive; HepG2 viability: 22.4µM*

What do the screens show for `CCC(C)Sc1cc(-c2nc3ccc(C)cn3c2NCc2ccccc2)ccc1OC` (configuration not stated)?
KB-V1 MDR tox: inconclusive; KB-3-1 cytotox: inconclusive; HT1080NT lethal: inconclusive; HT1080 IDH1KD tx: inconclusive; TGFb inhibitor: 12.6µM*; HepG2 viability: -40.2%

Results for COc1cccc(C(=O)N2CCCCC2CCN2CCCCC2)c1 (configuration not stated) ?
TGFb inhibitor: inconclusive; HepG2 viability: 6.3%

What do the screens show for `CC(C)CCNC(=O)c1cccc(-n2cnc3cccnc32)c1`?
KB-V1 MDR tox: inactive; KB-3-1 cytotox: inactive; TGFb inhibitor: 0.0%; HepG2 viability: -9.2%

Results for CCC(C)NC(=O)C1CCN(C(=O)c2ccc(-n3ccc4ccccc43)s2)CC1 (configuration not stated) ?
KB-V1 MDR tox: inactive; KB-3-1 cytotox: inactive; TGFb inhibitor: 0.6%; HepG2 viability: -27.1%

What do the screens show for `Cn1nccc1C(=O)NCc1ccc2c(c1)CCN2C(=O)c1ccc(F)cc1`?
KB-V1 MDR tox: inactive; KB-3-1 cytotox: inactive; TGFb inhibitor: -38.5%; HepG2 viability: -27.7%

What do the screens show for `COc1ccc(-c2nc3ccccc3c(=O)n2NC(=O)Cc2ccccc2)cc1`?
KB-V1 MDR tox: 14.6µM*; KB-3-1 cytotox: inactive; HT1080NT lethal: 3.8%; HT1080 IDH1KD tx: 4.2%; TGFb inhibitor: -13.9%; HepG2 viability: 8.2%
